In the supplement of paper PMC6555819:

How the values were obtained:
Experiment in all cases: PBM binding z-score (relative to random genomic background probes); higher = stronger binding; sequences stand for … in GC…GCGATTGACAGCGTAGAATGAAGG
[1] = test system: FXR:RXRa (NR concentration 270 nM, RXRa partner concentration 90 nM)
Summary of the method: (§1)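 On custom Agilent 4×180K arrays, double-stranded probes with 34-nt variable regions carried direct-repeat seeds, single-nucleotide variants, half-site ablations or random human genomic background. Ligand-free nuclear receptor dimers were applied for 1 h, and binding was read with antibodies against each partner (one per run). Binding z-scores come from regression-normalized fluorescence, with the random background probes as reference.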

[2] = test system: LXRa:RXRa (NR concentration 270 nM, RXRa partner concentration 90 nM)
Summary of the method: as §1

[3] = test system: LXRa homodimer (NR concentration 270 nM)
Summary of the method: as §1

[4] = test system: LXRb:RXRa (NR concentration 270 nM, RXRa partner concentration 90 nM)
Summary of the method: as §1

[5] = test system: LXRb homodimer (NR concentration 270 nM)
Summary of the method: as §1

[6] = test system: PPARa:RXRa (NR concentration 270 nM, RXRa partner concentration 90 nM)
Summary of the method: as §1

[7] = test system: PPARg:RXRa (NR concentration 180 nM, RXRa partner concentration 90 nM)
Summary of the method: as §1

[8] = test system: PPARg:RXRa 270nM:90nM, anti-RXR (NR concentration 270 nM, RXRa partner concentration 90 nM)
Summary of the method: as §1

[9] = test system: PPARg:RXRa 30nM:10nM, anti-RXR (NR concentration 30 nM, RXRa partner concentration 10 nM)
Summary of the method: as §1

[10] = test system: PPARg:RXRa 90nM:30nM, anti-RXR (NR concentration 90 nM, RXRa partner concentration 30 nM)
Summary of the method: as §1

| Sequence | PBM binding z-score [1] | PBM binding z-score [2] | PBM binding z-score [3] | PBM binding z-score [4] | PBM binding z-score [5] | PBM binding z-score [6] | PBM binding z-score [7] | PBM binding z-score [8] | PBM binding z-score [9] | PBM binding z-score [10] |
| --- | --- | --- | --- | --- | --- | --- | --- | --- | --- | --- |
| CCTAGCAGGTCAATCTGGGTCACTCAAGGCTTGA | 5.49 | 6.27 | 1.3 | 4.34 | 0.627 | 4.97 | 4.83 | 5.3 | 2.13 | 4.43 |
| CCTACTGGGCCACGAAAGGTCATGGATTCAGTGA | 3.62 | 5.06 | 3.79 | 4.07 | 0.209 | 4.97 | 4.97 | 5.27 | 2.28 | 4.77 |
| GCAGTCAGGTGAAACGCAGGTAACTCAGGGTGGC | 0.205 | -0.0689 | -0.816 | -0.344 | -1.08 | 0.614 | 0.152 | 0.222 | -0.525 | 0.166 |
| ATCGAAAGGACGACGAGGTGAGTATACACCGTTT | 0.179 | -0.132 | -0.204 | -0.324 | -0.355 | -0.0942 | 1.08 | -0.0154 | 0.318 | 0.299 |
| ACTATTAGTTGACTTAGGGCAACCGGTACGACGC | 0.0418 | 0.216 | 0.333 | 0.0684 | 0.939 | 0.187 | 0.638 | 0.108 | 0.302 | 0.142 |
| TCTACTAGGTCAGTTGGTCAGCTAACGAGCTGCC | 1.67 | 1.12 | -0.0574 | 0.857 | 1.06 | 2.61 | 4.64 | 4.2 | 3.87 | 4.08 |
| AGAACGAGGTCAATGAGTTGATAGCACGGGTGGC | 7.39 | 5.21 | 0.873 | 4.04 | 1.3 | 5.6 | 6.36 | 6.01 | 3.19 | 5.11 |
| GGAACGAGGGCAAGTTGATAGCTGAGTTTGATGG | 0.775 | 0.137 | -0.459 | 0.185 | -0.455 | 1.59 | 0.992 | 1.03 | 0.138 | 0.467 |
| ACGAGCAGGCCAAGGGTCACTCAAGATTAGTCCG | 2.54 | 2.98 | 0.215 | 2.7 | -0.627 | 4.15 | 5.95 | 6.33 | 3.74 | 5.66 |
| GCTGCTAGGTCAATTGATGGTCAGCTAAAGCTCG | 2.8 | 2.21 | -0.0789 | 1.47 | 0.292 | 2.93 | 1.36 | 1.87 | -0.0907 | 1.18 |
| CCTACTGGGCCAAAAAGGTCATTGACGCCGATAA | 3.87 | 4.62 | 2.87 | 4.33 | 0.108 | 4.61 | 3.21 | 4.25 | 1.8 | 3.54 |
| CGTCCAAGGTCTATGCTAGGTCAGTGAAAGCATT | 0.1 | 5.48 | 0.995 | 2.27 | -0.26 | 0.535 | -0.39 | -0.288 | -0.641 | -0.388 |
| ATCTCTTGGTAACCAAGTTCAGTGAATGCCGAAC | 0.478 | 1.31 | 0.59 | 1.22 | 0.681 | 0.472 | 0.0645 | 0.369 | -0.134 | 0.145 |
| TTACCAAGGTGAGCTGTGGTCGTTGATCCAACTC | 0.0539 | -0.153 | -0.583 | -0.347 | -1.27 | 0.301 | -0.403 | 0.0963 | -0.507 | 0.106 |
| ACTATTAGTTGAGACGAGTGCAACCGATAGGTTG | -0.26 | -0.238 | -0.221 | -0.356 | -0.0624 | -0.254 | 0.511 | 0.0303 | -0.299 | -0.303 |
| TCATATAGGTCAAGGTGAAAGTCGAACGATATGA | 6.5 | 4.65 | 0.783 | 3.73 | 0.775 | 6.15 | 8.55 | 7.65 | 6.25 | 7.63 |
| TCCGCTAGGTCAACGATGGTCAGCTAATCTGCTA | 2.89 | 2.67 | 0.0246 | 1.54 | -0.303 | 3.09 | 2 | 2.53 | 1.82 | 2.22 |
| TTACCAAGGTGAAGGTTGTTGATCCCTCTGTAGA | 0.965 | 0.801 | -0.298 | 0.622 | -0.706 | 1.61 | 1.21 | 2.25 | 1.07 | 1.96 |
| CCTACTGGGTCAAGGTCATTGATCAGTCAAAGCA | 6.14 | 5.13 | 2.13 | 4.83 | 0.0227 | 6.04 | 8.59 | 7.05 | 5.09 | 6.81 |
| TCTTGTAGATCAACAAGAGGTTAAGAAAGATCGA | 0.445 | 2.13 | 0.311 | 1.41 | -0.334 | 1.96 | 0.437 | 1.19 | 2.15 | 1.59 |

| Sequence | PBM binding z-score [1] | PBM binding z-score [2] | PBM binding z-score [3] | PBM binding z-score [4] | PBM binding z-score [5] | PBM binding z-score [6] | PBM binding z-score [7] | PBM binding z-score [8] | PBM binding z-score [9] | PBM binding z-score [10] |
| --- | --- | --- | --- | --- | --- | --- | --- | --- | --- | --- |
| TCATATAGGTAAAAGGTGAAAGTAGGTGTGGTAA | 2.28 | 2.13 | 0.449 | 2.3 | 0.226 | 5.4 | 9.14 | 8.72 | 8.11 | 9.43 |
| CCTTACGGTTCACGAGGTTATAGCACGACGAGCG | 3.45 | 3.49 | 1.87 | 2.57 | 0.189 | 3.75 | 1.96 | 2.4 | 0.593 | 1.58 |
| GATACAGGGTAAAGGCCAGAGTACGCGTATTGAT | 0.103 | -0.0959 | -0.132 | 0.0218 | -0.658 | 2.46 | 4.52 | 5.45 | 3.7 | 5.48 |
| GATACAGGGCCAAGGCCAGAGTACGCGTATTGAT | -0.68 | -0.832 | -0.782 | -1 | -1.09 | -0.662 | 0.814 | 0.25 | -0.269 | -0.247 |
| TTACCAAGGTGCGCTGAGGTCGTTGATCCAACTC | 0.911 | 0.599 | 0.0298 | 0.588 | -0.404 | 0.971 | -0.397 | -0.0544 | -0.287 | 0.0957 |
| GCGACTGGGGCAAAGCAGGTGACCATAAGGTTGG | -0.334 | -0.7 | -0.835 | -0.574 | -1.48 | 1.09 | 0.993 | 1.27 | -0.349 | 0.239 |
| TCATATAGGTAAATGCTAGGTTAAAGTCCGATCT | 1.18 | 1.82 | 1.14 | 1.05 | 0.0487 | 1.7 | 0.987 | 2.22 | 3.48 | 2.87 |
| CGAACTAGGGCATGAGTTGATAGCAAATGCCGAT | -0.0776 | -0.357 | -0.246 | -0.279 | -0.828 | 2.34 | 4.14 | 4.13 | 2.03 | 3.43 |
| CCTAGCAGGCCAGGGTCACACAAGCATTTCGCTT | 2.57 | 2.38 | -0.252 | 2.77 | -0.795 | 4 | 2.01 | 2.57 | 0.18 | 1.59 |
| TGAATGAGGTTATAAGATCAGGAAACGTTGCAAA | 1.24 | 1.53 | -0.511 | 1.5 | -0.0615 | 2.98 | 1.29 | 2.14 | 0.703 | 1.62 |
| ATATGTAGGTTATCGGGTCGTTCAGTTTGCGCAT | 1.16 | 1.68 | 0.76 | 1.73 | 0.781 | 3.79 | 5 | 4.95 | 2.24 | 4.25 |
| CGTCCAATGTCAGCAGGTCAGTGAAAGCGACGTG | 0.418 | 0.255 | -0.0257 | 0.392 | -0.161 | 1.22 | 0.115 | 0.0995 | -0.882 | -0.158 |
| TGAATTAGGTTATAAGATCAGGGAACGTTGCAAA | 0.295 | 0.216 | -0.00025 | 0.474 | 0.221 | 1.97 | 2.18 | 3.06 | 1.96 | 2.45 |
| CCGACTGGGGCAGAGGTTACCATACTCAGTACGA | 0.287 | 0.761 | -0.0955 | 1.34 | -1.08 | 3.62 | 8.22 | 7.57 | 6.11 | 7.57 |
| ACTATAAGTTGACTTAGGGCAACCGATACGACGC | 0.483 | 0.919 | 0.287 | 0.215 | 0.348 | 0.427 | 1.23 | 0.205 | 0.44 | 0.54 |
| GCTAGTTAGTCAGTAAAAGGTCACACACCGGTCG | 3.12 | 4.12 | 4.46 | 3.91 | 0.32 | 4.56 | 3.96 | 5.48 | 3.89 | 5.04 |
| AGAACGAGGGCAGTGAGTTGATAGCACGGGTGGC | -0.476 | -0.6 | -0.882 | -0.705 | -0.698 | 0.144 | 0.647 | -0.0577 | -0.624 | -0.408 |
| CCTCGGAGGACAGAAGGTCGGAGCTGTCCGCTTT | -0.221 | -0.259 | -0.611 | -0.529 | -0.931 | -0.47 | -0.973 | -0.664 | -1.51 | -1.26 |
| CGTCAGAGTTCAACTAAGGTAACGTAAAGCACGC | 6.8 | 5.7 | 3.39 | 3.95 | 1.39 | 4.78 | 3.46 | 3.98 | 1.19 | 2.53 |
